Experimental data published in PubChem BioAssay.
Active and inactive are the calls of the source.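 Rule for the calls, unless noted: active = visually confirmed hit in the image check and inhibition above 20%; inconclusive = visually confirmed hit but inhibition not above 20%; inactive = no visual hit in the image check.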

Columns and labels:
[1] = inhibitors of TNFa-induced NFkB p65 translocation, primary screen, imaging, HUVEC, MLSMR starter and 10KST1 sets (AID 438;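 active = inhibition above 20% together with a positive visual image hit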;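 note: compound added about 3h40 before a 20 min TNFalpha stimulation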;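 for inhibition: signal is the nuclear over cytoplasmic p65 intensity ratio per well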); details: HUVEC TNFa-induced p65 nuclear translocation; cell count: measured here: nuclei count (cytotoxicity indicator), at 2.08 µM; inhibition: at 2 µM, stronger effect = higher value, 0% TNFa-plus-vehicle, 100% no-TNFa wells
[2] = reduction of polyQ htt aggregates in cells – imaging, exon1htt(103Q)mCFP cells, high-content imaging, primary screen (AID 483;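 active = visual image review flags a hit and inhibition of aggregation exceeds 20%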;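 note: compound exposure lasted 3 days before fixation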;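 for nuclei count: percent of the per-plate median nuclei count of sample wells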); details: exon1htt(103Q)mCFP cell line, aggregate imaging, at 2 µM; inhibition of aggregation: stronger effect = higher value; nuclei count: measured here: cell count, toxicity
[3] = endothelial E-selectin expression blockers – imaging, HUVEC, immunofluorescence, MLSMR starter and 10KST1 sets, primary screen (AID 487); details: HUVEC TNFalpha-induced E-selectin immunofluorescence imaging, at 2 µM; inhibition: stronger effect = higher value; nuclei count: measured here: cell number, toxicity;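 for inhibition: signal is fraction of cell area covered by stained E-selectin grains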;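 for nuclei count: 100% = median nuclei count of all wells on the same plate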
[4] = biological target: Voltage-gated potassium channel subunit beta-2 (Rattus norvegicus) (UniProt P62483); assay: inhibitors of rat Kvbeta2 reductase activity – biochemical, NADPH fluorescence, primary screen (AID 622;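 active = fluorescence slope higher than the sample average by over 3 SD, cut at about -0.22 in these data, passing the limit was not always enough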;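 note: slope of raw intensity against log time taken from 70 to 1610 s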); details: recombinant KvBeta, 4-cyanobenzaldehyde reduction, at 10 µM, stronger effect = higher value
[5] = biological target: Voltage-gated potassium channel subunit beta-2 (Rattus norvegicus) (UniProt P62483); assay: enhancers of rat Kvbeta2 NADPH turnover – biochemical, NADPH fluorescence, primary screen (AID 623;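 active = NADPH fluorescence slope more negative than the mean of all samples by about 3 SD, 99.7% confidence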;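 note: fluorescence intensity change per second fitted from 20 to 320 s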); details: Recombinant KvBeta, NADPH fluorescence decrease slope, 10 min; at 10 µM; stronger effect = lower value
[6] = biological target: Alpha-2C adrenergic receptor (Homo sapiens) (UniProt P18825); assay: compounds altering alpha2C-coupled GIRK flux – cell-based, HEK293 alpha2C/GIRK1/2, thallium flux, primary screen (AID 624;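 active = fluorescence slope after compound addition differing from the mean of all screened samples at 99.7% confidence, in either direction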;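 note: slope of fluorescence ratio to pre-addition baseline per second over 15 to 24 s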); details: thallium flux BTC fluorescence, at 10 µM, actives lie on both sides
[7] = blockers of RIG-like receptor reporter activation – cell-based, Sendai virus stimulus, luciferase, 10K MLSCN set, TLR/RLR signaling modifier project, primary screen (AID 602276;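 active = inhibition at or above 50% at 10 µM; inactive = inhibition below 50%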;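 note: firefly luciferase from ISG56 promoter only with Renilla not read in this screen; 0% = Sendai virus plus DMSO and 100% = medium plus DMSO without virus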); details: HEK293 RL24 IRF3 luciferase reporter, at 10 µM, stronger effect = higher value
[8] = TLR3 IRF3 reporter activation blockers – cell-based, poly I:C stimulus, luciferase, 10K MLSCN set, primary screen (AID 602277;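 active = inhibition of the reporter signal at or above 50%; inactive = inhibition below 50%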); details: HEK293-TLR3 RL24 IRF3 luciferase reporter, at 10 µM, stronger effect = higher value

Alpha-2C adrenergic receptor (Homo sapiens), sequence (P18825 whole entry, looked up): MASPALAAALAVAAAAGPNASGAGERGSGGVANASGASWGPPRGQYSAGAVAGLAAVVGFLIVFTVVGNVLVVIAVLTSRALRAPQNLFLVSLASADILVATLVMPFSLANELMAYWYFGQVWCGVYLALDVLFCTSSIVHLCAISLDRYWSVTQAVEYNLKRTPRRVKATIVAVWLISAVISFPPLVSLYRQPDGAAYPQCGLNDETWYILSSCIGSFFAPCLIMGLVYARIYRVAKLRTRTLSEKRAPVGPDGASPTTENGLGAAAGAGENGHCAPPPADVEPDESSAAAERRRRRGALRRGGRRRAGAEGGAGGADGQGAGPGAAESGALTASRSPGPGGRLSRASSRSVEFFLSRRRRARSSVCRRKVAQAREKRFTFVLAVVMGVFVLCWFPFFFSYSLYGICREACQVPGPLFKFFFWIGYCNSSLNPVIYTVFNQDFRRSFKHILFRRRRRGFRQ
Voltage-gated potassium channel subunit beta-2 (Rattus norvegicus), sequence (P62483 whole entry, looked up): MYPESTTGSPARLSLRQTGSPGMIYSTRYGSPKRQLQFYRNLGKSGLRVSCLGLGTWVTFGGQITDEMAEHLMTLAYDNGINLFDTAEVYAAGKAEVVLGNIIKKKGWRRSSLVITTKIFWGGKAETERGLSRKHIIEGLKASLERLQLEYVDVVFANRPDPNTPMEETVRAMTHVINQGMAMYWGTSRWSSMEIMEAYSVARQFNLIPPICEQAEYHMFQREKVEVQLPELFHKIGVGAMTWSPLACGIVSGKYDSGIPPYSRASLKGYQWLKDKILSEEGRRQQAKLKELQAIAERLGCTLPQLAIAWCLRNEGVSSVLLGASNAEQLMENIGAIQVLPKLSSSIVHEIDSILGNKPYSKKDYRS

| Structure (SMILES) | cell count [1] | inhibition [1] | inhibition of aggregation [2] | nuclei count [2] | inhibition [3] | nuclei count [3] | fluorescence slope [4] | NADPH fluorescence slope [5] | slope [6] | inhibition [7] | inhibition [8] |
| --- | --- | --- | --- | --- | --- | --- | --- | --- | --- | --- | --- |
| O=C(NCc1ccccc1)C1CCCN1S(=O)(=O)c1cccc2cccnc12 (stereo not given) | 521 | -4.4% (inactive) | -7.9% (inactive) | 67.5% | -42.2% (inactive) | 111% | -0.561 (inactive) | 3.4e-05 (inactive) | 0.00702 (inactive) | 3.4% (inactive) | 34.5% (inactive) |
| Cc1cc(C)c2c(n1)nn1c(C3CC3)cc(C(F)(F)F)nc21 | 631 | -2% (inactive) | 1.3% (inactive) | 92.2% | -11.4% (inactive) | 123% | -0.315 (inactive) | 2.7e-06 (inactive) | 0.00594 (inactive) | 8.22% (inactive) | 17.3% (inactive) |
| CCOC(=O)N1CCC(N2C(=O)c3ccc(C(=O)NCc4ccco4)cc3C2=O)CC1 | 646 | -6.1% (inactive) | 0.7% (inactive) | 96.3% | -40.8% (inactive) | 126% | -0.59 (inactive) | -2.2e-06 (inactive) | 0.00518 (inactive) | 7.39% (inactive) | 26.2% (inactive) |
| Cc1c(C(=O)NCCC2=CCCCC2)oc2ccc(S(=O)(=O)N3CCC4(CC3)OCCO4)cc12 | 643 | 10.9% (inactive) | -35% (inactive) | 113% | -42.7% (inactive) | 106% | -0.413 (inactive) | -5.5e-05 (inactive) | 0.00783 (inactive) | 16.2% (inactive) | 29.4% (inactive) |
| CCOC(=O)c1[nH]nc(N)c1NC(=O)c1ccc(Cl)cc1Cl | 554 | -4.9% (inactive) | 3.8% (inactive) | 99.2% | -238% (inactive) | 134% | -0.456 (inactive) | 8.2e-05 (inactive) | 0.00589 (inactive) | -16.4% (inactive) | -22.5% (inactive) |
| O=C(NCc1ccco1)c1cccn2c(=O)c3sccc3nc12 | 452 | -1.9% (inactive) | -0.8% (inactive) | 96% | 19.6% (inactive) | 101% | -0.112 (inactive) | -7.3e-06 (inactive) | 0.00303 (inactive) | -2.36% (inactive) | -2.82% (inactive) |
| Cc1cccnc1-n1c(CCN2C(=O)c3ccccc3C2=O)nc2ccccc2c1=O | 359 | -5.4% (inactive) | 12.7% (inactive) | 84.4% | -12.9% (inactive) | 83.7% | -0.327 (inactive) | -7.6e-06 (inactive) | 0.00629 (inactive) | 2.74% (inactive) | 2.5% (inactive) |
| COc1cccc(NC(=O)N(Cc2ccco2)C(C)c2cccs2)c1 (stereo not given) | 734 | -12.7% (inactive) | -16.2% (inactive) | 103% | -52.3% (inactive) | 114% | -0.469 (inactive) | 2.7e-05 (inactive) | 0.00569 (inactive) | 11% (inactive) | 15.1% (inactive) |
| O=c1oc2ccccc2c(O)c1C=NCc1ccccn1 | 452 | 7.6% (inactive) | 2.3% (inactive) | 98.7% | -63.5% (inactive) | 95.8% | -0.509 (inactive) | -4.5e-05 (inactive) | 0.00647 (inactive) | -8.1% (inactive) | 22.7% (inactive) |
| c1ccc(C2(Cn3ccc4ccccc43)OCCO2)cc1 | 311 | -13% (inactive) | -6% (inactive) | 109% | -115% (inactive) | 123% | -0.482 (inactive) | 2.6e-06 (inactive) | 0.00648 (inactive) | 4.02% (inactive) | 12% (inactive) |
| CCOC(=O)N1CCN(C(=O)CSc2nnc(-c3cccc(Cl)c3)o2)CC1 | 543 | 11.7% (inactive) | -117% (inactive) | 10.5% | -3.2% (inactive) | 96% | -0.494 (inactive) | -0.000158 (inactive) | 0.00621 (inactive) | 0.178% (inactive) | 18.7% (inactive) |
| COc1cccc(NS(=O)(=O)c2ccc3[nH]cc(C(=O)NC4CC4)c(=O)c3c2)c1 | 305 | 4% (inactive) | -2.9% (inactive) | 113% | -42.4% (inactive) | 126% | -0.603 (inactive) | -7e-05 (inactive) | 0.00731 (inactive) | 13.8% (inactive) | 32.8% (inactive) |
| Cc1nc2sc(C(c3cccs3)N3CC(C)CC(C)C3)c(O)n2n1 (stereo not given) | 614 | 3.9% (inactive) | 27.2% (inactive) | 118% | -12.3% (inactive) | 109% | -0.545 (inactive) | 4.4e-06 (inactive) | 0.00614 (inactive) | 11.2% (inactive) | 21.5% (inactive) |
| O=C(O)c1ccc2c(c1)N(Cc1ccccc1F)C(=O)c1ccccc1S2=O (stereo not given) | 585 | -1.2% (inactive) | 17.9% (inactive) | 64.2% | -49.8% (inactive) | 107% | -0.537 (inactive) | -5.5e-07 (inactive) | 0.0062 (inactive) | 11.3% (inactive) | 7.14% (inactive) |
| Cc1nnc2n(-c3ccc(Cl)cc3)c(=O)c3c4c(sc3n12)CN(C)CC4 | 386 | -5.7% (inactive) | 8.9% (inactive) | 93.3% | 22% (inactive) | 89.5% | -0.477 (inactive) | -0.000149 (inactive) | 0.00624 (inactive) | -17.3% (inactive) | -5.51% (inactive) |
| O=C(OCC(=O)N1CCCC1)c1ccccc1OCc1ccccc1 | 576 | -10.8% (inactive) | -9.8% (inactive) | 95.3% | -42.5% (inactive) | 123% | -0.505 (inactive) | -3.9e-05 (inactive) | 0.00498 (inactive) | -11.3% (inactive) | 6.16% (inactive) |
| CCOC(=O)C1CCN(c2c(NC3CCCc4ccccc43)c(=O)c2=O)CC1 (stereo not given) | 672 | 6.6% (inactive) | -3.3% (inactive) | 86.1% | -22.1% (inactive) | 98.7% | -0.571 (inactive) | -3e-05 (inactive) | 0.00585 (inactive) | 7.84% (inactive) | 29.9% (inactive) |
| O=c1oc2c3c4c(cc2s1)CCCN4CCC3 | 441 | 7.4% (inactive) | -6.4% (inactive) | 100% | -17.7% (inactive) | 119% | -0.463 (inactive) | -6e-05 (inactive) | 0.00368 (inactive) | 7.3% (inactive) | 31.7% (inactive) |
| CCOC(=O)C1=C(c2ccccc2)NC(=O)NC1c1ccc(N(C)C)cc1 (stereo not given) | 363 | -0.5% (inactive) | 14.6% (inactive) | 86.7% | -131% (inactive) | 118% | -0.439 (inactive) | -4.5e-05 (inactive) | 0.00395 (inactive) | 12.6% (inactive) | 29.3% (inactive) |
| N#Cc1c(NC(NC(=O)c2ccco2)C(=O)c2ccccc2)sc2c1CCCC2 (stereo not given) | 415 | -6% (inactive) | -7.6% (inactive) | 118% | -31.6% (inactive) | 121% | -0.369 (inactive) | 9.4e-06 (inactive) | 0.00297 (inactive) | 5.59% (inactive) | 22.2% (inactive) |
